# Measured values reported in the supplement of paper PMC6555819.
# Legend:
# Assay in all cases: PBM binding z-score (relative to random genomic background probes); higher = stronger binding; sequences stand for … in GC…GCGATTGACAGCGTAGAATGAAGG
# [1] = tested on: RARb homodimer (NR concentration 270 nM)
# How it was run: (§1)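 Antibodies against each partner of ligand-free nuclear receptor dimers (one per run) detected binding on custom Agilent 4×180K protein-binding microarrays after 1 h incubation. The double-stranded probes had 34-nt variable regions carrying direct-repeat seeds, single-nucleotide variants, half-site ablations and random human genomic background sequences. Binding z-scores, from regression-normalized fluorescence, use the random background probes as reference.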
# [2] = tested on: RARg:RXRa (NR concentration 270 nM, RXRa partner concentration 90 nM)
# How it was run: as §1
# [3] = tested on: RARg homodimer (NR concentration 270 nM)
# How it was run: as §1
# [4] = tested on: RXRa DBDmut IVT, anti-RXR (DBD mutation: RXRa K156A/R161A, NR concentration 90 nM)
# How it was run: as §1
# [5] = tested on: RXRa homodimer (NR concentration 180 nM)
# How it was run: as §1
# [6] = tested on: THRa:RXRa (NR concentration 90 nM, RXRa partner concentration 90 nM)
# How it was run: as §1
# [7] = tested on: THRa homodimer (NR concentration 90 nM)
# How it was run: as §1
# [8] = tested on: VDR homodimer (NR concentration 270 nM)
# How it was run: as §1
Sequence,PBM binding z-score [1],PBM binding z-score [2],PBM binding z-score [3],PBM binding z-score [4],PBM binding z-score [5],PBM binding z-score [6],PBM binding z-score [7],PBM binding z-score [8]
AGTCAAAGTTCAGGCCGAGGTAACGTAAAGCACG,3.34,5.07,4.99,3.1,2.85,3.78,1.3,2.53
TCTTGTAGATCAACAGGAGGTTAAGAGAGATCGA,0.58,1.1,0.453,0.0129,0.887,1.01,-0.746,-0.539
TCATATAGGTAAAAGGTGAAAGTTGGTGTGGTAA,2.19,2.24,0.981,1.89,3.27,1.9,0.96,0.577
TCTAGTTGGTCCAAGGTCACACACTCGAAATGCG,4.11,4.07,3.8,2.01,4.39,4.31,4.14,3.22
AATACAGGGTCACTAGGCTAGAGTAGGTACGAAT,3.33,4.95,5.26,2.71,5.52,3.35,1.23,2.2
ATCGAAAGGTCGACGAGGTGAGTAGACACCGTTT,2.83,4.43,3.75,0.736,4.27,3.85,0.861,0.955
TGTCAAAGTTCAAAGGTAACCTAAGTATCCACAC,3.92,6.15,5.71,4.52,7.11,3.64,0.627,3.92
ACTATTAGTTGACTTAAGGCAACCGATACGACGC,0.11,0.623,0.592,0.8,0.347,2.4,0.592,0.124
TTACCACGGTGAAGGTCGTTGATCCCTCTGTAGA,1.29,0.459,0.382,-0.000966,1.37,0.834,0.375,0.451
TTGCCTAGGTCATGCGGGCCAGTATAGTGTCGGC,2.96,3.93,4.33,0.791,2.76,3.08,0.807,0.421
CCAGACAGGTGAGAAGGTTACTCAGCCTCGATTA,1.63,1.67,1.13,0.518,1,0.657,0.115,0.152
ATCGTAAGGTCGACGAGGTGAGTATACACCGTTT,2.31,3.18,3.23,1.37,3.01,3.89,2.39,1.63
TGAAGGAGGTTATAAGATCAGGGAACGTTGCAAA,0.457,1.11,0.942,-0.654,1.56,0.689,0.0287,0.219
TCTGCTAGTTCAACGATGGTCAGCTAATCTGCTA,0.82,0.768,1.03,1.32,0.188,0.928,-1.34,0.129
CCTACTGGGCCATCAGGTCCTTGATATCAACGTT,0.0749,-0.0484,0.0919,-0.586,-0.412,0.183,0.322,0.000123
TCTTGTAGATCATGCAGGTTAAGAAAGCCTGAGT,0.268,0.108,0.0949,0.784,0.65,0.509,-0.0439,0.115
CCTCGGAGGACAGAAGGTCAGTGCTGTCCGCTTT,3.69,3.14,3.23,0.236,1.25,1.88,-0.0278,0.261

Sequence,PBM binding z-score [1],PBM binding z-score [2],PBM binding z-score [3],PBM binding z-score [4],PBM binding z-score [5],PBM binding z-score [6],PBM binding z-score [7],PBM binding z-score [8]
CGTCCAAGGTCGGAGAGGTCAGTGAATGCCGAGT,4.01,4.23,4.66,2.06,3.74,3.34,1.31,3.93
ACTAGTTGGTCAGATGAGGTCACACACAATTCGG,4.39,3.94,3.9,1.44,4.3,4.8,4.95,4.21
CAAACTCGGTCAAGAGGTCAAAGTCCGCTTCCCG,5.17,7.26,6.13,2.01,6.42,3.9,1.61,3.72
TCTGCTAGGTCAACGATGGTCAGATAATCTGCTA,3.47,3.89,5.5,0.978,3.11,3.17,0.478,-0.329
CGTCAAAATTCAAGGTAACGTAACAGAAAGCAGC,0.985,0.175,0.447,-0.0025,0.308,1.64,1.15,0.24
TGATATAGGTAAATGCTAGGTGAAAGTCCGATCT,0.551,0.276,0.33,-0.331,0.453,1.18,0.59,-0.0449
ATCTCTAGGTAACCAGTTCAGTGAAAGAGAGGAC,1.05,0.822,0.768,0.358,0.791,1.35,1.18,1.35
CATACTAGGTCAAGAGGTCAAAGTCCGCTTCCCG,5.69,8.1,7.68,3.2,8.08,4.5,2.62,4.64
ATATGTAGGTTAGCTGGGGTCATGCAGACTAGGC,4.19,4.65,3.65,1.38,6.31,5.42,3.72,4.15
TAGCCTAGGTCATTCAGGGGCCCGTATAGAAAGC,2.42,4.22,3.89,1.39,2.77,3.61,0.839,1.32
CGTGCAAGGTCAATGCTAGGTCAGTGAAAGCATT,4.95,7.96,7.27,3.39,5.44,4.64,2.44,2.89
CTCGAATGGTCGTGCTCAGGTGAGTATACCAAAC,0.249,-0.157,-0.12,-0.0041,-0.189,1.11,0.835,-0.378
CGAACGAGGGCATGAGTTGATAGCTAATGCCGAT,0.599,1.51,1.52,2.15,0.984,1.25,-0.207,1.67
AGTCAAAGTTCTCTAGGTAACGTAAGATTCAGCT,0.137,0.139,0.523,0.597,0.0862,0.903,0.459,0.273
ACTAGCAGGCCAAGGGTCACACAAGATTAGTCCG,4.06,4.6,4.2,0.3,4.68,3.16,0.442,1.42
TCGCCTAGGTCAGATCGGGCCAGTATACGCTATA,2.21,2.39,3.24,0.643,1.38,3.98,0.0988,-0.139
GCTAGCAAGCCATTTGGGTCACTCAATGACGGGC,1.36,0.373,0.621,-0.364,0.56,1.51,0.353,-0.322
